From PubChem BioAssay (NCI)
This is part of a sample that, as a whole, favours compounds with a hit. Of some 79,000 tested, about 15% had one in any assay. Unmarked numbers belong to inactive results. The source made the active and inactive calls. No stated cut-off is given here; in the data, active means growth inhibition above about 70%; inactive means the rest.

Experiment: NCI Yeast Anticancer Drug Screen. Data for the rad52 strain (AID 147);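 further: 0% = growth of vehicle-treated control cultures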
Details: S. cerevisiae rad52 mutant growth inhibition, hits give high values
Protocol: Growth inhibition of yeast strains with defined genetic alterations is measured as a screen for potential anti-cancer activity. Selected strains with alterations in DNA damage repair or cell cycle control were exposed to compounds and growth inhibition was measured relative to vehicle treated controls. The strain used in this assay is rad52

SMILES	growth inhibition (at 1.2 µM)	growth inhibition (at 3.7 µM)	growth inhibition (at 11.0 µM)	growth inhibition (at 33.0 µM)	growth inhibition (at 100.0 µM)
S=c1[nH]c2cc3ccccc3cc2[nH]1	-42%	-46%	-37%	-31%	-19%
CCOC(=O)/C(=C\c1ccc(C#N)cc1)C(C)=O	-40%	-32%	-4%	86% (active)	99% (active)
CC1=NOC(=O)/C1=C/c1ccc2c(c1)OCO2	0%	4%	17%	32%	39%
C=C1CCC(O)C/C1=C/C=C1\CCCC2(C)C1CCC2C(C)CCCC(C)C (stereo not given)	-22%	-3%	-11%	4%	49%
Cc1cccc2c1nc1ccc(Cl)cc1[n+]2C	0%	9%	79% (active)	98% (active)	97% (active)
C=C(Cl)COC(=O)Nc1cccc(Cl)c1	3%	8%	30%	80% (active)	97% (active)
N#CC1=C(N)N(/N=C/c2ccccc2)C(c2ccccc2)C1(C#N)C#N (stereo not given)	15%	41%	78% (active)	90% (active)	84% (active)
COc1cc2ccnc(-c3c4ccccc4c(N)c4c(OC)c(OC)ccc34)c2cc1OC	5%	20%	60%	86% (active)	93% (active)
